Experiment in all cases: NCI-60 one-dose screen, 48 h (100 = growth as untreated, 0 = no growth, -100 = all killed)
What all share (settings): 10 µM unless noted

Assay [1] relates to SR leukemia.
For assay [2], the system named is RPMI-8226 leukemia.
In assay [3] the test system is OVCAR-8 ovarian.
Assay [4] concerns OVCAR-5 ovarian.
For assay [5], the system named is OVCAR-4 ovarian.
In assay [6] the test system is SK-OV-3 ovarian.
Assay [7] concerns IGROV1 ovarian.
The subject of assay [8] is OVCAR-3 ovarian.
Assay [9] has as its system HS 578T breast.
The subject of assay [10] is NCI/ADR-RES ovarian.

This is part of a sample that, as a whole, favours compounds with a hit. Of some 83,000 tested, about 20% had one in any assay.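 How to read the values: 0–100, growth inhibition (40 = 60% inhibited); 0, no net growth; -100 to 0, cell death (-40 = 40% of starting cells died; -100 = all dead).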 Values without a mark were called inactive. The source made the active and inactive calls. The calls were made as follows: active = growth percent below 10; inactive = the rest.

Turning to `CCCN(CCC)C(=O)c1ccc(C)cc1`, the growth in [1] is 95%; in assay [2], 93.3%; in assay [3] it was 103%; in [4] it was 95.3%; in assay [5] it was 110%; in assay [6], 94.9%. For the same molecule, the growth was 106% in [7], 109% in assay [8], 84.1% in assay [9] and 100% in assay [10].

`CN(C)c1ccc(/C=C/c2sc3ccc4ccccc4c3[n+]2C)cc1`: the growth is -30.7% (active) in assay [1]; -26.6% (active) in assay [2]; -31.1% (active) in assay [3]; -27.3% (active) in assay [4]; -19.9% (active) in [5]; -23.7% (active) in assay [6]. Further, the growth in assay [7] was -11.2% (active); in assay [8], -63% (active); in assay [9] it was -29.1% (active); in [10], 34%.

In the case of `Oc1c(Cl)cc(Cl)cc1C=NCC1CCC(CN=Cc2cc(Cl)cc(Cl)c2O)CC1` (stereo not given), the growth was 52.3% in assay [1]; 76.7% in assay [2]; 90% in assay [3]; 114% in [4]; 75.2% in assay [5]; 88.5% in assay [6]. In addition, the growth is 69.6% in [7], 83.5% in assay [8], 92.7% in assay [9] and 85.2% in [10].

Take `CN(C)c1ccc(/C=C/c2cc[n+](C)c(/C=C/c3ccc(N(C)C)cc3)c2)cc1`: the growth in assay [1] was -34.3% (active); in assay [2], -26.4% (active); in assay [3], 5.17% (active); in assay [4], 21.9%; in [5], 19.9%; in [6], 7.83% (active). Also, the growth in assay [7] is 11%; in [8], 20.5%; in assay [9], 32.9%; in [10] it was 58.8%.

In the case of `O=[N+]([O-])CC(O)c1ccccc1` (stereo not given), the growth is 88.2% in assay [1]; 89.7% in [2]; 97.7% in [3]; 95.7% in [4]; 93.8% in assay [5]; 118% in [6]. Also, the growth in assay [7] was 112%; in assay [8], 121%; in [9], 125%; in assay [10] it was 101%.

`c1ccc(C2NCCNC2c2ccccc2)cc1` (stereo not given): the growth in assay [1] was 98.1%; in assay [2], 108%; in assay [3], 101%; in assay [4] it was 99.3%; in assay [5], 116%; in assay [6], 113%. In addition, the growth in [7] is 102%; in [8], 113%; in assay [9] it was 104%; in [10] it was 109%.

Take `O=[N+]([O-])c1ccc(N2CCN(Cc3ccccc3)CC2)c2c1no[n+]2[O-]`: the growth in [1] is -47.7% (active); in [2] it was -15.1% (active); in [3], 0.836% (active); in [4] it was 26.5%; in assay [5], -50.2% (active); in assay [6], 58.4%. The growth in assay [7] is -42% (active); in assay [8], -53.7% (active); in [9], 30.5%; in assay [10], 24.5%.

With `O=C(O)c1cccc2cccc(-c3c4ccc(=O)c(O)c-4oc4c(O)c(O)ccc34)c12`, the growth was 83.6% in [1]; 123% in [2]; 100% in assay [3]; 97.5% in assay [4]; 97.4% in [5]; 90.1% in assay [6]. In addition, the growth in assay [7] is 101%; in assay [8], 93.5%; in [9], 99.5%; in assay [10], 96.7%.

In the case of `CC1(C)OC2C(COC(c3ccccc3)(c3ccccc3)c3ccccc3)OC(c3c[nH]c4c(N)ncnc34)C2O1` (stereo not given), the growth in assay [1] is 28.3%; in assay [2] it was 27.4%; in assay [3] it was 56.1%; in assay [4], 82.9%; in assay [5], 50.1%; in assay [6] it was 70%. The growth in [7] is 75.5%; in assay [8] it was 53.8%; in assay [9], 77.5%; in assay [10] it was 86.9%.

Turning to `CC/C(=C(/CC)c1ccc(O)cc1)c1ccc(O)cc1`, the growth in assay [1] was 21.1%; in assay [2], 61.7%; in [3], 80.1%; in [4] it was 89.4%; in assay [5], 76.8%; in assay [6], 38.4%. For the same molecule, the growth in assay [7] was 82.4%; in assay [8], 62.1%; in [9], 63%; in [10], 40.8%.

For `OC(c1cc(-c2ccc(Cl)cc2)nc2c(Cl)cccc12)C1CCCCN1` (stereo not given), the growth in assay [1] was -39.4% (active); in assay [2] it was -17.3% (active); in assay [3], -75.2% (active); in assay [4], -70.9% (active); in assay [5] it was -85.6% (active); in assay [6] it was -73.4% (active). For the same molecule, the growth in [7] was -73.7% (active); in [8] it was -95.1% (active); in assay [9], -47.6% (active); in [10] it was -70.3% (active).

Consider `O=[n+]1c2ccccc2n([O-])c2cc(Cl)ccc21`, for which the growth in [1] was 1.27% (active); in [2], 73.8%; in [3], 43%; in assay [4], 108%; in [5] it was 40.3%; in assay [6], 87.7%. The growth in assay [7] was 65.6%; in assay [8] it was 44.6%; in assay [9], 88.8%; in assay [10] it was 59.6%.

As to `N#CC(I)CS(=O)(=O)c1ccccc1` (stereo not given), the growth in assay [1] was 109%; in [2], 101%; in assay [3] it was 91.5%; in assay [4], 106%; in assay [5], 95.4%; in [6] it was 102%. The growth in assay [7] was 69.3%; in assay [8] it was 76.4%; in [9], 114%; in [10], 97.4%.

`CCc1cnc2ccccc2c1/C=C/c1ccc(N(C)C)cc1`: the growth in assay [1] was 4.96% (active); in assay [2], 67.3%; in assay [3], 59.5%; in [4], 75%; in assay [5], 79.3%; in assay [6], 38.5%. The growth in assay [7] is 42%; in assay [8] it was 16.9%; in assay [9], 62.8%; in assay [10], 21.8%.

As to `O=C/C=C/c1ccc([N+](=O)[O-])cc1`, the growth in [1] was 87.1%; in assay [2], 102%; in [3], 100%; in assay [4] it was 107%; in [5] it was 104%; in assay [6] it was 89.5%. For the same molecule, the growth in [7] is 101%; in [8], 104%; in assay [9], 100%; in assay [10] it was 99.6%.

These data come from PubChem BioAssay (NCI).
